Beta apoptosis – inhibitors of cytokine-induced beta cell apoptosis, primary screen, luminescence; INS-1E cytokine-induced death, ATP luminescence, 48 h; percent of positive-control rescue, neutral wells zero; protection from apoptosis, % (concentration not given with the values); hit rate 0.8% among 300,000;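 active = Every replicate reaches about 75%, or at least half do and their mean reaches it too, limit read from the data; inconclusive = At least half of replicates reach the limit but their mean does not; inactive = Under half of replicates reach the limit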;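 note: 0% = cytokine-treated negative control wells and 100% = positive control rescue; higher means more ATP so stronger rescue from cytokine killing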
Mdm2 MdmX PPI – inhibitors of human Mdm2-MdmX association, primary screen, cell-based, luminescence, split luciferase, SaOS-2, uHTS | Protein Mdm4 (Homo sapiens) + E3 ubiquitin-protein ligase Mdm2 (Homo sapiens), … | SaOS-2 split-luciferase Mdm2/MdmX complementation | inhibition, % at 8 µM | hit rate 3% among 330,000 | AID 485346, 2010;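 active = inhibition of at least 50% at 8 µM in the primary screen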
Target sequence (O15151 whole entry, looked up): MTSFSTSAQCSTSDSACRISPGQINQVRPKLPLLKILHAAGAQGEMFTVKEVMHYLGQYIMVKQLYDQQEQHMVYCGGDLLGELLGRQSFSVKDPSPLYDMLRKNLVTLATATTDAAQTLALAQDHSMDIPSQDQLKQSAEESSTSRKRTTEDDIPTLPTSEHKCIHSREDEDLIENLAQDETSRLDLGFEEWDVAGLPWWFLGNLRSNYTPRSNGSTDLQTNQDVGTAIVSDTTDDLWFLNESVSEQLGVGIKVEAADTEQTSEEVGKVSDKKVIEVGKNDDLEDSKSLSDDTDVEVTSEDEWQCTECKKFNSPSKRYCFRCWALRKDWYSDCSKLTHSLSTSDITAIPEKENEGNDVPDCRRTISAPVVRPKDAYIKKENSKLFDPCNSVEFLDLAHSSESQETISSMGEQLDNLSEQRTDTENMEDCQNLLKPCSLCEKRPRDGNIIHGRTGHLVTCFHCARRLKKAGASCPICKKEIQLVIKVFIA
Target sequence (Q00987 whole entry, looked up): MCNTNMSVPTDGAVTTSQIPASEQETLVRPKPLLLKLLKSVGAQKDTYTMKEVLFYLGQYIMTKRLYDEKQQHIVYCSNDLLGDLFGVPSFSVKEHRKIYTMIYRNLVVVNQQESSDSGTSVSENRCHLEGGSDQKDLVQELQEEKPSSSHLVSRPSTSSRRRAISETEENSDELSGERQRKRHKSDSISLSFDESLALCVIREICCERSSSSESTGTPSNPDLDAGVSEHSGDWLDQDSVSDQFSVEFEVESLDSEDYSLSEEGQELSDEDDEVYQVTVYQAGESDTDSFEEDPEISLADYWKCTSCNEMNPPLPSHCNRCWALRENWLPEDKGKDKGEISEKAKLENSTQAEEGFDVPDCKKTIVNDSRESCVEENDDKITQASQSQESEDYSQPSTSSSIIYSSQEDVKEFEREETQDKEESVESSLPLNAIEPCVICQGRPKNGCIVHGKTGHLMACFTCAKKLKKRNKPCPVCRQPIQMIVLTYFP
PP1 inh – PP1-alpha phosphatase inhibitors, primary screen, counter-screen for PP5 inhibitor project, biochemical, fluorescence, OMFP substrate, single point | Serine/threonine-protein phosphatase PP1-alpha catalytic subunit (Homo sapiens), P62136 | AID 2235, 2010 | hit rate 0.9% among 320,000 | purified PP1alpha | inhibition, % at 6.7 µM;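 active = inhibition above the mean inhibition of all tested compounds plus 3 SD, computed separately for each screening campaign, cut at about 15% in these data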
PP5 inh – PP5 phosphatase inhibitors, primary screen, biochemical, fluorescence; purified PP5c, OMFP substrate fluorescence; inhibition, % at 6.7 µM; hit rate 0.18% among 320,000;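 active = inhibition above the campaign's mean inhibition across all tested compounds plus 3 SD, cut at about 9.5% in these data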;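 note: 0% = DMSO only and 100% = 100 µM cantharidin control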
CSC inhib – cancer stem cell viability inhibitors, primary screen, luminescence | cancer stem cell-like cells viability | inhibition, % at 7.5 µM | hit rate 1.1% among 300,000 | AID 2717, 2010; in the data active = inhibition above about 75%; inconclusive = no clear call, values can overlap the other calls; tested in HMLE shEcad cells
Calb FLC – C. albicans growth inhibition with fluconazole, primary screen, CaCi-2 strain, Alamar Blue fluorescence | C. albicans CaCi-2 (fluconazole-resistant clinical isolate) + fluconazole, 48 h | hit rate 0.57% among 300,000 | growth inhibition, % (test concentration not listed);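 active = growth inhibition above about 58% in most replicates, limit read from the data, passing the limit was not always enough; inconclusive = exactly half the replicates above a set limit; inactive = most replicates below a set limit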;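 note: all wells also contain fluconazole at 8 µg/ml as a sub-toxic cotreatment; 0% = median of DMSO wells and 100% = median of geldanamycin control wells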
Mdm2-MdmX conf – Mdm2-MdmX complex disruptors, retested hits, confirmation, luminescence, single concentration; shares compounds with Mdm2 MdmX PPI; Mdm2-MdmX binding, luminescent assay; inhibition, % at 8 µM; hit rate 55% among 10,000; AID 489028, 2010; in the data active = inhibition above about 40%
FLuc counter – full-length luciferase signal inhibition, confirmation, counter-screen for Mdm2/MdmX interaction inhibitor project, cell-based, single concentration, SaOS-2 | shares compounds with Mdm2 MdmX PPI | SaOS-2 full-length luciferase counterscreen, luminescence | inhibition, % at 8 µM | hit rate 77% among 6,200;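 active = mean inhibition at 8 µM reaching about 37%, which flags the compound as non-specific, limit read from the data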;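 note: p53-null SaOS-2 cells with luciferase driven by a doxycycline-inducible promoter; compound on cells about two nights before reading with doxycycline added after day one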
Starred values were filed as active, the others as inactive; ? = inconclusive; . = no result given. Rows were chosen to be rich in hits. Some 4.9% of all compounds tested hit in one or more screens of this group.

SMILES	Beta apoptosis	Mdm2 MdmX PPI	PP1 inh	PP5 inh	CSC inhib	Calb FLC	Mdm2-MdmX conf	FLuc counter
O=C(c1ccc(=O)[nH]c1)N1CCCc2ccccc21	-3	12	-3	1	-8	-3	.	.
CC(NC(=O)CCN1C(=O)c2ccccc2C1=O)c1ccccc1 (stereo not drawn)	-1	24	-1	1	-10	-5	.	.
Cc1ccc(CN2CC(C(=O)N3CCN(S(=O)(=O)c4c(F)cccc4F)CC3)CC2=O)cc1 (stereo not drawn)	0	-3	-4	0	1	-6	.	.
Cn1c(-c2cccc(OCc3ccccc3)c2)nc2c1c(=O)[nH]c(=O)n2Cc1ccccc1	10	85*	0	-2	6	.	38	.
O=C1CC(/C=C/c2ccc([N+](=O)[O-])cc2)=Nc2ccccc2N1	4	53*	3	5	3	9	35	61*
CCOc1cccc2sc(NC(=O)CCS(=O)(=O)c3ccccc3)nc12	-15	70*	5	4	-5	62	66*	35
CCNS(=O)(=O)c1ccc(CCC(=O)N2CCN(c3ccccc3)CC2)cc1	1	-13	-2	2	-1	6	.	.
O=C(Nc1ccc2c(c1)CCCN2C(=O)c1ccco1)c1cc([N+](=O)[O-])ccc1Cl	6	82*	0	1	-17	1	82*	68*
NNC(=O)CSc1c(-c2ccccc2)c2cc(Cl)ccc2[nH]c1=O	3	-45	.	.	-5	-1	.	.
CC1(C)Cc2c(c(N3CCOCC3)nc3snc(N)c23)CO1	67	83*	-1	0	21	-44	31	.
COc1cc(/C=N\NC(=O)c2ccc(C)nc2)ccc1OC(=O)c1cccc(F)c1	3	-9	1	1	-14	-18	.	.
CC1=Nc2cc(C(=O)N3CCCC3)ccc2Sc2c(C)ccc(C)c21	-1	90*	0	1	33	16	67*	23
COc1ccc(OCCC(=O)OCC(=O)NCCc2ccccc2)cc1	-3	-24	0	-3	-8	44	.	.
CC1CCc2c(sc3nc(C(C)(C)C)nc(N4CCN(C(=O)CCl)CC4)c23)C1 (stereo not drawn)	98*	98*	7	3	63	31	36	35
CC(C)C[C@H](NC(=O)N1c2ccccc2NC(=O)[C@@H]1C(C)C)C(=O)N[C@@H](Cc1ccccc1)C(=O)O	0	13	-4	2	-3	-4	.	.
O=C(NCc1n[nH]c(=S)n1-c1cccc(Cl)c1)c1ccc(S(=O)(=O)N2CCCCC2)cc1	-2	-3	0	-1	11	13	.	.
CC1CCc2c(sc(/N=C/c3ccco3)c2C(N)=O)C1 (stereo not drawn)	-1	-23	-4	0	7	67	.	.
COc1ccc(NC(=O)CN(C)C(=O)c2cc(-c3ccccc3)nc3ccccc23)cc1	-10	-5	-4	3	-12	-3	.	.
CCc1c(C#N)c(SCCC(=O)Nc2ccc(F)cc2)nc2c1C(=O)CC(C)(C)C2	-6	56*	6	4	36	17	11	.
O=C(N/N=C(\c1ccccc1)c1ccccn1)c1cccc([N+](=O)[O-])c1	102*	79*	-6	-1	-9	113*	66*	20
Cc1ccccc1-c1nc2cc(Cl)ccc2c(=O)o1	-1	52*	0	0	10	-1	50*	76*
Cn1c(-c2cccc(F)c2)nc2c1c(=O)[nH]c(=O)n2Cc1ccccc1	-1	20	0	0	-3	-1	.	.
Cc1cc(C)cc(C(=O)NC(CC(N)=O)c2ccc(N3CCC(Cc4ccccc4)CC3)c([N+](=O)[O-])c2)c1 (stereo not drawn)	-25	9	7	4	52	-1	.	.
COc1ccc(S(=O)(=O)Nc2ccc3c(c2)C(=O)N([C@H](C)CO)C[C@H](C)[C@H](CN(C)Cc2ccc(C(=O)O)cc2)O3)cc1	-4	-9	.	.	-5	.	.	.
CCOc1ccc(/C=N/NC(=S)Nc2c(C)cccc2C)cc1	4	52*	5	2	6	2	15	.
SMILES	Beta apoptosis	Mdm2 MdmX PPI	PP1 inh	PP5 inh	CSC inhib	Calb FLC	Mdm2-MdmX conf	FLuc counter
NCC12CC3CC(C1)CC(c1ccc(Br)cc1)(C3)C2	7	72*	8	0	22	49	31	.
CN1CCCN(c2ncnc3scc(-c4ccc(F)cc4)c23)CC1	-4	9	0	1	-11	8	.	.
COc1ccc2c(c1)[nH]c1c(=O)n(/N=C/C3C(C)C=C(C)CC3C)c(=O)[nH]c12 (stereo not drawn)	53	69*	0	0	100*	6	13	.
COc1cc(/C=C/C(=O)c2ccc3c(c2)OCCO3)cc(OC)c1OC	-21	67*	2	5	45	19	46*	66*
COc1ccc(Nc2nc(N)c(C(=O)c3ccc(OC)cc3)s2)cc1	-16	50*	1	2	46	45	59*	60*
COCCOC1CCN(C(=O)c2cc(COc3ccc(-n4cncn4)cc3)on2)CC1	-4	13	-3	-2	7	-4	.	.
C=C(C(=O)c1ccccc1)C(C(=C)C(=O)c1ccccc1)c1ccc(OC)cc1	111*	98*	-5	1	59	2	99*	50*
COC1CCCN(C(=O)c2ccc(OC3CCN(S(=O)(=O)N(C)C)CC3)cc2)C1 (stereo not drawn)	8	-9	-3	3	-8	-11	.	.
Cc1ccccc1CN1CCSc2sccc2C1=O	-4	7	-3	-1	-11	-12	.	.
Oc1[nH]c2ccccc2c1N=Nc1ncnc2c1oc1ccccc12	2	100*	-5	-3	-4	9	2	.
CCOc1ccccc1NC(=O)CCCc1nc2ccccc2c(=O)[nH]1	7	65*	-3	0	17	-14	49*	56*
COC(=O)c1cn(CC(=O)Nc2ccccc2C)c2ccccc12	-4	36	-1	-2	-13	0	.	.
Cc1nn(Cc2noc(C(=O)NCc3ccccn3)n2)c(C)c1Br	-7	9	-1	-1	-8	2	.	.
CSc1ccccc1NC(=O)CSCc1nc2sc(C)c(C)c2c(=O)[nH]1	-1	22	-6	-2	-14	13	.	.

Compound activity deposited in PubChem by several laboratories.
